Assay outcomes as filed in PubChem.
D1 potentiator = Potentiators of Human D1 Dopamine Receptor: qHTS; D(1A) dopamine receptor (Homo sapiens), P21728; HEK293 TREx D1 cells, calcium flux, dopamine EC20 potentiation; potentiation, % at 10 µM; 360,000 tested, 0.036% active; AID 504651, 2011; in the data active means potentiation above about 30%
D1 antagonist = Antagonist of Human D 1 Dopamine Receptor: qHTS. HEK293 TREx D1 cells, calcium flux, dopamine EC80; hits give low values. 360,000 tested, 3.2% active. activity change, negative = inhibition, % at 10 µM. AID 504652, 2011. D(1A) dopamine receptor (Homo sapiens), P21728; in the data active means activity change below about -30%
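Kinetic fluorescence of a calcium dye serves as the read-out. D1-expressing Hek293 Trex cells, induced overnight at 30 C, are exposed to compound for 180 s before an EC80 dopamine addition, then read 180 s further.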
D3 ag = qHTS of D3 Dopamine Receptor Agonist: qHTS; 410,000 tested, 0.58% active; max activation, %; D3R DiscoveRx beta-arrestin cells, luminescence, 90 min; in the data active means max activation above about 30%
Target sequence (P35462 whole entry, looked up): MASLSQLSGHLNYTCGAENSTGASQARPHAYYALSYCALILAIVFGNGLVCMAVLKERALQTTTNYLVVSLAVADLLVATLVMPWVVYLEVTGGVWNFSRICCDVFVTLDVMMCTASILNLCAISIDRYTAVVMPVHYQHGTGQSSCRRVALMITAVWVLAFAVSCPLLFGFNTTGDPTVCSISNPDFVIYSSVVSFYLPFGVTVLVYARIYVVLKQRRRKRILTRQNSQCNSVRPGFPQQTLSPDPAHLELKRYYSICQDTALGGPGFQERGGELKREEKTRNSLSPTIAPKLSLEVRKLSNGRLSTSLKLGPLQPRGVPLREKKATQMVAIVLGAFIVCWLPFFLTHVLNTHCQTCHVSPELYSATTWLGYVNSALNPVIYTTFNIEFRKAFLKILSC
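Agonist-mode cell screen: cells plated at 1500/well and incubated overnight at 37 °C, then exposed to library compounds for 90 min at 37 °C. Detection reagent was added for 30–60 min at room temperature, and luminescence was read.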
D3 antag = qHTS of D3 Dopamine Receptor Antagonist: qHTS; D3R cells, DiscoveRx beta-arrestin luminescence, antagonist mode; hits give low values; 360,000 tested, 2.5% active; D(3) dopamine receptor (Homo sapiens), P35462; max response, negative = inhibition, %; in the data active means max response below about -50%; inconclusive means no clear call, values can overlap the other calls
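Cells plated overnight at 1500 cells/well, then exposed to library compounds with dopamine controls for 90 minutes at 37 degrees C. DiscoveRx reagent added for 30–60 minutes at room temperature; luminescence read, quantitative HTS format.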
D1 ag = Allosteric Agonists of the Human D1 Dopamine Receptor: qHTS; HEK293 T-REx D1 cells, calcium flux, agonist mode; activation, % at 2 µM; 360,000 tested, 1% active; in the data active means activation above about 30%
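Agonism was scored from calcium flux recorded over 180 s (1 read/s) after pintool compound addition, following a 10-cycle baseline. Cells were inducible force-coupled HEK293 TREx D1, plated overnight at 30 C and loaded with no-wash calcium dye.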
Hits are given with their value; . = inactive; ? = inconclusive; / = no result given. Compounds with a hit are over-represented: about 6.1% of the library has one in this group of screens.

SMILES | D1 potentiator | D1 antagonist | D3 ag | D3 antag | D1 ag
Cc1c(C)c2ccc(OCC(=O)N3CCN(C(=O)C4COc5ccccc5O4)CC3)cc2oc1=O (stereo unspecified) | . | . | . | . | .
CC1CCN(CCCCOc2ccc([N+](=O)[O-])cc2)CC1 | . | -44 | . | . | .
Cc1ccc(-n2nc(C)c3c(C(=O)NCc4ccccc4)cc(C4CC4)nc32)cc1 | . | . | . | / | .
CCOc1ccc(CCNC(=O)COC(=O)c2ccc(C)c([N+](=O)[O-])c2)cc1OCC | . | -47 | . | . | .
COc1ccc(Cc2ccccc2C(=O)O)cc1 | / | / | . | . | /
CN1CCN(S(=O)(=O)c2cccc(C(=O)N(C)Cc3cccs3)c2)CC1 | / | -46.5 | . | . | .
CCCCN(CCCC)Cc1cc2ccccc2c2c1COC2 | . | . | . | . | .
COC(=O)c1c(-c2cccs2)csc1NC(=O)c1cc(OC)cc(OC)c1 | . | . | . | / | .
CCC(=O)N1CCc2cc(Br)cc(S(=O)(=O)N3CCC(C(=O)Nc4ccccc4CC)CC3)c21 | . | . | . | / | .
Cc1oc(-c2ccccc2F)nc1CS(=O)(=O)CC(=O)NCCCN1CCc2ccccc2C1 | . | . | . | -76.9 | .
NC(=O)N/N=C/c1coc2ccc3ccccc3c2c1=O | . | -71.3 | . | . | .
CN1CCc2cccc3c2C1Cc1ccc(O)c(O)c1-3 (stereo unspecified) | . | -74.8 | 123.4 | . | 48.3
CCn1cc2c(n1)-c1c(oc(C(=O)Nc3cccc(C)c3C)c1C)CC2 | . | . | . | / | .
CN(C)c1ccc(S(=O)(=O)N2CCCCC2)cc1NC(=O)CN1C(=O)NC2(CCCC2)C1=O | . | -41.8 | . | . | .
Cc1c(C(=O)NCc2ccc(F)cc2)sc2nc(-c3ccc(F)cc3)cn12 | . | -50.3 | . | / | .
C#CCOCCOCCOCCNc1nc(N2CCOCC2)nc(N2CCN(C(=O)[C@H](CCCCN)n3cc([C@@H](N)C(C)CC)nn3)CC2)n1 (stereo partly specified) | . | -35 | . | . | .
O=C(NCc1cccs1)c1cc(-c2ccc(O)cc2)on1 | . | . | . | . | 50
N#Cc1ccc2c(c1)C[C@]1(CCCCN3C(=O)c4ccccc4C3=O)Oc3c(c(=O)oc4ccc(F)cc34)C2O1 | . | . | / | / | .
Cn1c(CNC(=O)CSc2n[nH]c(-c3ccccc3Cl)n2)nc2ccccc21 | . | . | . | / | .
O=C1CCC[C@@H]2C[C@@]3(C[C@@H]4CCN1[C@H]24)Nc1cc(Cl)ccc1NC3=NCc1ccccc1 | / | / | . | . | /
O=C(CNC(=O)C1CCCCC1)OC(C(=O)Nc1cc(C(F)(F)F)ccc1Cl)c1ccccc1 (stereo unspecified) | . | . | / | / | .
CC(=O)c1cccc(Nc2c3c(nc4ccccc24)CCC3)c1 | . | . | . | . | .
Cc1csc2nc(COC(=O)c3ccccc3NC(=O)COc3ccccc3F)cc(=O)n12 | . | . | . | / | .
CC(C)OCCCNC(=O)C(=O)Nc1c2c(nn1-c1ccccc1)CS(=O)(=O)C2 | . | / | . | / | .
C/C(=N\Nc1nc(C)cc(-c2ccccc2)n1)c1ccc(F)cc1 | . | . | . | . | .
SMILES | D1 potentiator | D1 antagonist | D3 ag | D3 antag | D1 ag
O=C(CN(c1cccc(C(F)(F)F)c1)S(=O)(=O)c1ccc(Cl)c([N+](=O)[O-])c1)NCc1ccccc1 | . | -31 | . | . | .
CC1(C)CC(=O)C(N=Nc2ccc(Br)cc2)=C(O)C1 | . | . | . | . | .
O=C(Nc1cccc(Cl)c1)Nc1ccccc1C(=O)O | . | . | . | . | .
CC(=O)Nc1ccc(C(=O)CSc2cc(C)c3cccc(C)c3n2)cc1 | . | . | 41 | . | .
COc1ccc(N2C(=O)C(CC(=O)Nc3ccc(Cl)cc3)N(Cc3ccc4c(c3)OCO4)C2=O)cc1 (stereo unspecified) | . | . | . | / | .
CC1CCN(CC(=O)Nc2sc3c(c2C#N)CCC3)CC1 | . | . | . | . | .
Cc1nc2sc(C(N)=O)c(N)c2c(-c2ccc(Br)cc2)c1C(=O)Nc1ccc(Cl)cc1 | . | . | . | / | .
CCc1nnc(NC(=O)C(C)N2C(=O)C3C4C=CC(C4)C3C2=O)s1 (stereo unspecified) | . | -42.8 | . | . | .
COc1ccccc1N(CC(=O)NCCc1ccccc1)S(C)(=O)=O | . | . | . | . | .
COc1ccc(CNC(=O)COC(=O)CO/N=C(\C)c2ccc3c(c2)OCO3)cc1 | . | -33 | . | . | .
Cc1[nH]c2ccc(C(=O)NCCN3CCCCCC3)cc2c1C | . | . | . | -70 | .
CCOC(=O)C1CCCN(S(=O)(=O)c2ccc3c4c(cccc24)C(=O)N3CC)C1 (stereo unspecified) | / | -32.4 | . | . | .
COC(=O)c1cc(S(=O)(=O)N2CCCC(C)C2)cn1C (stereo unspecified) | . | . | . | . | .
CCN(CC)CCN1C(=O)C(=O)/C(=C(/O)c2ccc(OC)cc2)C1c1ccco1 (stereo unspecified) | . | -34 | . | . | .
CCC(c1nnnn1-c1ccc2c(c1)OCCO2)N1CCN(c2ccccc2)CC1 (stereo unspecified) | / | / | . | . | /
COc1ccc(-c2ccc3c(c2)S(=O)(=O)c2cccc(C(=O)NC[C@@H]4CCCO4)c2C3=O)cc1OC | . | -35.8 | 36.7 | . | .
CC(C)(C)[C@@H]1C=C(C(=O)N2CCOCC2)O[C@H](OCc2ccc(CO)cc2)C1 | . | . | . | . | .
CC(C)(C)CC(C)(C)c1ccc(OCCOCC[N+](C)(C)Cc2ccccc2)cc1 | / | / | / | / | 110.0
Cc1nc2c(-c3ccc(F)cc3)c(C)nn2c(C)c1CCC(=O)NCc1ccc(F)cc1 | . | . | . | / | .
Cc1cc(C)cc(-n2c(C)cc(/C=N\NC(=O)COc3cccc4cccnc34)c2C)c1 | . | . | . | . | 45
C=CCN1CCN(C(=O)c2oc3ccccc3c2C)CC1 | . | . | . | -61.4 | .
NC(=O)c1ccccc1NC(=O)Nc1cccc(Cl)c1 | . | -42 | . | . | .
CCOc1ccc(CN2CCC(C(=O)Nc3cccc(-c4ccn[nH]4)c3)CC2)cc1Cl | . | -53 | . | . | .
COc1cc2c(=O)n(Cc3ccccc3Cl)c(=O)n(CC(=O)Nc3ccccc3)c2cc1OC | . | . | . | / | .
COc1ccccc1N1CCN(C(=O)c2ccc(Nc3nc4ccccc4n4nnnc34)cc2)CC1 | . | . | . | / | .
CCOC(=O)CS(=O)(=O)c1nc(-c2ccc(F)cc2)cc(C(F)(F)F)n1 | . | . | . | -63.9 | .
Cc1cc(C)cc(N(CC(=O)NC2CCCCC2)C(=O)c2ccc(C)s2)c1 | . | -33 | . | . | .
